“And” between values parts separate entries of the source, which are not always exact repeats. Equal entries are not always repeated. About 83,000 compounds went through this panel and 20% of them were active in at least one assay; those are over-represented in the sample as a whole.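 The test compound was applied at a single concentration to cells in 96-well plates for 48 hours, and percent growth was recorded.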 The source made the active and inactive calls. Rule for the calls: active = growth percent below 10; inactive = the rest.

Test systems include HCT-15 colon; HT29 colon; SNB-75 CNS; SNB-19 CNS; U251 CNS; PC-3 prostate; SK-MEL-5 melanoma; UACC-62 melanoma; LOX IMVI melanoma; SK-MEL-28 melanoma; SK-MEL-2 melanoma; EKVX NSCLC; SN12C renal; UO-31 renal; TK-10 renal; ACHN renal; CAKI-1 renal; A498 renal; CCRF-CEM leukemia; MOLT-4 leukemia.
What all share (assay): NCI-60 one-dose screen, 48 h (100 = growth as untreated, 0 = no growth, -100 = all killed)
Holding throughout (conditions): 10 µM unless noted

Turning to `CCCCn1c(C(=O)c2c[nH]c3ccccc23)n[nH]c1=S`, the growth with HCT-15 colon is 99% (inactive); with HT29 colon, 99.8% (inactive); with SNB-75 CNS, 81.2% (inactive); with SNB-19 CNS, 100% (inactive); in the test with U251 CNS, 100% (inactive); in the test with PC-3 prostate, 93.8% (inactive). The growth in the test on SK-MEL-5 melanoma is 99.9% (inactive); with UACC-62 melanoma, 81.7% (inactive); with LOX IMVI melanoma it was 96.4% (inactive); in the test with SK-MEL-28 melanoma, 117% (inactive); with SK-MEL-2 melanoma, 91.9% (inactive); in the test with EKVX NSCLC, 90.3% (inactive). Further, the growth is 90% (inactive) in the test with SN12C renal; 90.1% (inactive) with UO-31 renal; 132% (inactive) in the test on TK-10 renal; 102% (inactive) with ACHN renal; 79.3% (inactive) in the test on CAKI-1 renal; 92.1% (inactive) in the test on A498 renal. Moreover, the growth in the test on CCRF-CEM leukemia was 91.3% (inactive); in the test on MOLT-4 leukemia it was 103% (inactive).
Turning to `O=C(NCc1ccc(Cn2c(=O)sn(-c3ccc(Cl)cc3)c2=O)cc1)OCc1ccc2c(Cl)cc(Cl)c(O)c2n1`, the growth in the test on HCT-15 colon is 15.7% (inactive); in the test with HT29 colon it was 111% (inactive); in the test with SNB-75 CNS it was 69% (inactive); with SNB-19 CNS, 39.1% (inactive); in the test on U251 CNS it was 36.3% (inactive); in the test on PC-3 prostate it was 35.5% (inactive). In addition, the growth in the test with SK-MEL-5 melanoma is 33% (inactive); with UACC-62 melanoma it was 33.4% (inactive); in the test with LOX IMVI melanoma it was 31.6% (inactive); with SK-MEL-28 melanoma it was 47% (inactive); with SK-MEL-2 melanoma, 74.3% (inactive); in the test on EKVX NSCLC, 44% (inactive). For the same molecule, the growth in the test with SN12C renal is 38.1% (inactive); with UO-31 renal, 13% (inactive); in the test on TK-10 renal, 63.7% (inactive); in the test on ACHN renal, 26% (inactive); in the test on CAKI-1 renal, 52.1% (inactive); in the test on A498 renal, 70.1% (inactive). The values for the growth in the test with CCRF-CEM leukemia and in the test with MOLT-4 leukemia were 31.9% (inactive) and 19.3% (inactive), respectively.
Regarding `CC(Sc1ccccc1)C(=O)O` (stereo not given), the growth was 100% (inactive) in the test on HCT-15 colon; 99.3% (inactive) in the test on HT29 colon; 91.6% (inactive) in the test on SNB-75 CNS; 94.5% (inactive) in the test with SNB-19 CNS; 91.1% (inactive) in the test on U251 CNS; 103% (inactive) in the test with PC-3 prostate. The growth in the test on SK-MEL-5 melanoma is 106% (inactive); in the test on UACC-62 melanoma it was 94.5% (inactive); with LOX IMVI melanoma, 95.6% (inactive); with SK-MEL-28 melanoma it was 106% (inactive); in the test on SK-MEL-2 melanoma it was 116% (inactive); with EKVX NSCLC it was 94.2% (inactive). Moreover, the growth in the test on SN12C renal was 103% (inactive); in the test with UO-31 renal it was 94.9% (inactive); with TK-10 renal, 102% (inactive); with ACHN renal, 104% (inactive); with CAKI-1 renal, 76.5% (inactive); in the test with A498 renal, 88.7% (inactive). Also, the growth in the test on CCRF-CEM leukemia was 93.9% (inactive); in the test with MOLT-4 leukemia, 141% (inactive).
On to `O=S(=O)(O)c1ccc(N=Nc2ccc(N=Nc3cccc4ccccc34)c(S(=O)(=O)O)c2)cc1`, for which the growth in the test with HCT-15 colon is 114% (inactive); in the test on HT29 colon it was 105% (inactive); in the test on SNB-75 CNS, 89.7% (inactive); with SNB-19 CNS, 110% (inactive); in the test with U251 CNS it was 102% (inactive); in the test on PC-3 prostate it was 84.5% (inactive). Also, the growth with SK-MEL-5 melanoma was 86.4% (inactive); in the test with UACC-62 melanoma, 98.4% (inactive); in the test on LOX IMVI melanoma, 94.1% (inactive); with SK-MEL-28 melanoma, 110% (inactive); in the test on SK-MEL-2 melanoma, 99.8% (inactive); with EKVX NSCLC, 97% (inactive). The growth is 102% (inactive) in the test with SN12C renal; 84.1% (inactive) with UO-31 renal; 112% (inactive) with TK-10 renal; 97.8% (inactive) in the test on ACHN renal; 97% (inactive) with CAKI-1 renal; 90.1% (inactive) with A498 renal. Also, the growth is 101% (inactive) with CCRF-CEM leukemia and 108% (inactive) in the test on MOLT-4 leukemia.
On to `COc1cc(/C=N/NC(=O)CCN2c3ccccc3Sc3ccccc32)cc(OC)c1OC`, for which the growth was 96.4% (inactive) in the test with HCT-15 colon; 90% (inactive) with HT29 colon; 91.6% (inactive) with SNB-75 CNS; 90.4% (inactive) in the test with SNB-19 CNS; 97.8% (inactive) in the test on U251 CNS; 61.4% (inactive) in the test with PC-3 prostate. The growth is 76.5% (inactive) in the test on SK-MEL-5 melanoma; 62.6% (inactive) with UACC-62 melanoma; 79.5% (inactive) with LOX IMVI melanoma; 97.5% (inactive) with SK-MEL-28 melanoma; 98.4% (inactive) with SK-MEL-2 melanoma; 72.7% (inactive) with EKVX NSCLC. Besides, the growth with SN12C renal was 76.8% (inactive); in the test with UO-31 renal it was 63.7% (inactive); in the test on TK-10 renal it was 110% (inactive); with ACHN renal, 76% (inactive); in the test on CAKI-1 renal, 67.1% (inactive); with A498 renal, 61.1% (inactive). Further, the growth was 73.9% (inactive) in the test on CCRF-CEM leukemia and 71.5% (inactive) with MOLT-4 leukemia.
As to `COC(=O)c1c2c(c(C)[n+]([O-])c1C)C(=O)C(NCCN1CCOCC1)=CC2=O`, the growth was 69.1% (inactive) with HCT-15 colon; 27.4% (inactive) with HT29 colon; 106% (inactive) in the test on SNB-75 CNS; 87.5% (inactive) in the test with SNB-19 CNS; 83.6% (inactive) in the test with U251 CNS; 75.2% (inactive) in the test on PC-3 prostate. In addition, the growth in the test on SK-MEL-5 melanoma was 48.5% (inactive); with UACC-62 melanoma it was 68.4% (inactive); with LOX IMVI melanoma, 57.2% (inactive); with SK-MEL-28 melanoma, 95.2% (inactive); in the test with SK-MEL-2 melanoma it was 78.2% (inactive); in the test with EKVX NSCLC, 65.8% (inactive). The growth with SN12C renal is 59% (inactive); with UO-31 renal, 82.2% (inactive); in the test with TK-10 renal, 111% (inactive); with ACHN renal, 85.5% (inactive); with CAKI-1 renal it was 73% (inactive); in the test with A498 renal, 129% (inactive). For the same molecule, the growth in the test on CCRF-CEM leukemia is 80.2% (inactive); with MOLT-4 leukemia it was 88.1% (inactive).
`OCCN1CCN(CC/C=C2\c3ccccc3Sc3ccc(Cl)cc32)CC1`: the growth in the test on HCT-15 colon was -38.8% (active) and 8.86% (active); in the test with HT29 colon it was -41.8% (active) and -43.3% (active); in the test on SNB-75 CNS, 60.2% (inactive) and 133% (inactive); with SNB-19 CNS, 58.4% (inactive) and 72.6% (inactive); in the test with U251 CNS, 27.6% (inactive) and 28.6% (inactive); in the test on PC-3 prostate, 33.6% (inactive) and 39.2% (inactive). For the same molecule, the growth is -83.5% (active) and -91.7% (active) with SK-MEL-5 melanoma; -93.8% (active) and -68.5% (active) in the test on UACC-62 melanoma; -30.2% (active) and 1.96% (active) in the test on LOX IMVI melanoma; -100% (active) and -78.1% (active) in the test with SK-MEL-28 melanoma; 46.5% (inactive) and -10.9% (active) with SK-MEL-2 melanoma; 80.8% (inactive) and 60.3% (inactive) with EKVX NSCLC. Besides, the growth in the test with SN12C renal is 63% (inactive) and 64.3% (inactive); in the test on UO-31 renal, 39.9% (inactive) and 2.89% (active); in the test with TK-10 renal, 57.7% (inactive); in the test with ACHN renal, 58.5% (inactive) and 71.1% (inactive); in the test on CAKI-1 renal, 53.5% (inactive); in the test with A498 renal, 45.4% (inactive) and 60.5% (inactive). For the same molecule, the growth in the test on CCRF-CEM leukemia was -17.7% (active) and 23.8% (inactive); in the test on MOLT-4 leukemia, -52.7% (active) and -10.3% (active).
